Laboratory results: ChEMBL document CHEMBL3988442, “University of Dundee, Small-Polar-MMV Screening Library” (2021)
For some assays here: Potency and affinity values are given separately.

What was measured:
Parameters in all cases: scale not given: direction of the effect not stated beside the values
[1] = molecular target: Protein translocase subunit SecA (Escherichia coli (strain K12)) (UniProt P10408); test: Assay to Identify E. coli SecA ATPase Inhibitors; assay type: functional; conditions: 30 µM
Chain of Protein translocase subunit SecA (Escherichia coli (strain K12)) (P10408 whole entry): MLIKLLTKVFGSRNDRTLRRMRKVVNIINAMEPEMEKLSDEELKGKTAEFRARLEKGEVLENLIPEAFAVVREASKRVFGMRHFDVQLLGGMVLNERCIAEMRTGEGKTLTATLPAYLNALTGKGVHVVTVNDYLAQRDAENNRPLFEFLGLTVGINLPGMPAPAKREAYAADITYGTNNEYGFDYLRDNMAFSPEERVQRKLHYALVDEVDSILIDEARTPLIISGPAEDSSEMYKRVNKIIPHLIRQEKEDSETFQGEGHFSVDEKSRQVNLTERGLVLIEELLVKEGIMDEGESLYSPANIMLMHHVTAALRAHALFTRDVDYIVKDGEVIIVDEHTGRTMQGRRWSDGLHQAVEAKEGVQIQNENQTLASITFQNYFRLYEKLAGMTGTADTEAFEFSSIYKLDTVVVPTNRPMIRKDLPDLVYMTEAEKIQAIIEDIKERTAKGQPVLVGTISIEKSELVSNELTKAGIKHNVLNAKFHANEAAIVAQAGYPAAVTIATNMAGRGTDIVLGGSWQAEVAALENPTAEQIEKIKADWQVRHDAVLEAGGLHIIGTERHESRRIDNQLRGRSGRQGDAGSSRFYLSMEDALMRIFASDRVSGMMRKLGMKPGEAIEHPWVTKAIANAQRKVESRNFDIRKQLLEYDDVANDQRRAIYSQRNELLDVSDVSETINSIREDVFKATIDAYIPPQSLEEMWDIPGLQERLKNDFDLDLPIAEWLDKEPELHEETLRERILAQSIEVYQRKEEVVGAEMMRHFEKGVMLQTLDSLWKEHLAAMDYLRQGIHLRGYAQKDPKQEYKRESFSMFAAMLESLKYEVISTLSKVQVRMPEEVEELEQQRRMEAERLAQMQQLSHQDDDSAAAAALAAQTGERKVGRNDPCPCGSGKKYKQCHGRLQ

[2] = molecular target: T1, Ubiquitin-activating enzyme e1, putative (Leishmania donovani (strain BPK282A1)) (UniProt E9BSI1); test: Leishmania donovani Ubiquitin Activating Enzyme (LdE1); assay type: functional; conditions: 30 µM
T1 sequence (whole entry): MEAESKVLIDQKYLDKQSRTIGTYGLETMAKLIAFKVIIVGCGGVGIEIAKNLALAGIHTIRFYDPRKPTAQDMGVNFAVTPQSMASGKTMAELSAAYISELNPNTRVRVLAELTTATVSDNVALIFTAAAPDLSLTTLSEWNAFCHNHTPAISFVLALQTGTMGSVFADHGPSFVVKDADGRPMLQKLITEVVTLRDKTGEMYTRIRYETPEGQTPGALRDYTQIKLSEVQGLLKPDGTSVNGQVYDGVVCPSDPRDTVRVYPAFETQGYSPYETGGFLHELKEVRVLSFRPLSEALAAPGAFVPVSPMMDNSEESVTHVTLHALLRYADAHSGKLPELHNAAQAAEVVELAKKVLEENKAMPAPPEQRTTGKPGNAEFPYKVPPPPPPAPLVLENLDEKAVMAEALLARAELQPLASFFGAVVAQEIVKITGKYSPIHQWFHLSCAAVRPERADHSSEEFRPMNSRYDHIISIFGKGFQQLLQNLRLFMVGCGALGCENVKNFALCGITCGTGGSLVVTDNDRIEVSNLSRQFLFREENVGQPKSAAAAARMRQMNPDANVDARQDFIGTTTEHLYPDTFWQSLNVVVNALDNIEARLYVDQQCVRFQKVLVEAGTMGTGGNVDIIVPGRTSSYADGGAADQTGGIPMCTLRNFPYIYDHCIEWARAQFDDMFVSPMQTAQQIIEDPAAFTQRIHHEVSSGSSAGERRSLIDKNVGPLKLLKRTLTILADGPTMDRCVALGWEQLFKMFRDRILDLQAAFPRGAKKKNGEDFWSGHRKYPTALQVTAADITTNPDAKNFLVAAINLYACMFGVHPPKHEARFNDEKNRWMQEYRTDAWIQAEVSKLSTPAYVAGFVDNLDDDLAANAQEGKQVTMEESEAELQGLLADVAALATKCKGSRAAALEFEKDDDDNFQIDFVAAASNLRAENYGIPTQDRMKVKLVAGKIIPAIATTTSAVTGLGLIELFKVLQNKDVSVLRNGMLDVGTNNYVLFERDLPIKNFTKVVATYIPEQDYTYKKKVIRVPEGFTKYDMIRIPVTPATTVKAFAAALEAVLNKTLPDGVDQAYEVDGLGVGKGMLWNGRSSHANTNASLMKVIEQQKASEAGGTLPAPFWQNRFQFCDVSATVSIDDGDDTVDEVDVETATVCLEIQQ

[3] = molecular target: AMP-activated protein kinase, AMPK (Homo sapiens) (UniProt P54646+O43741+P54619+Q9UGJ0+Q9Y478+Q13131+Q9UGI9); test: AMP-dependent Kinase enzyme assay. An in vitro enzyme assay that detects ADP turnover that is directly proportional to AMPK activity. This uses naive AMPK that is activated during the assay with MK-8722; assay type: functional; conditions: 30 µM
[4] = molecular target: Sialic acid-binding Ig-like lectin 9 (Homo sapiens) (UniProt Q9Y336); test: Hs-Siglec9 ALPHAscreen SOP 20170721; conditions: 10 µM
Chain of Sialic acid-binding Ig-like lectin 9 (Homo sapiens) (Q9Y336 whole entry): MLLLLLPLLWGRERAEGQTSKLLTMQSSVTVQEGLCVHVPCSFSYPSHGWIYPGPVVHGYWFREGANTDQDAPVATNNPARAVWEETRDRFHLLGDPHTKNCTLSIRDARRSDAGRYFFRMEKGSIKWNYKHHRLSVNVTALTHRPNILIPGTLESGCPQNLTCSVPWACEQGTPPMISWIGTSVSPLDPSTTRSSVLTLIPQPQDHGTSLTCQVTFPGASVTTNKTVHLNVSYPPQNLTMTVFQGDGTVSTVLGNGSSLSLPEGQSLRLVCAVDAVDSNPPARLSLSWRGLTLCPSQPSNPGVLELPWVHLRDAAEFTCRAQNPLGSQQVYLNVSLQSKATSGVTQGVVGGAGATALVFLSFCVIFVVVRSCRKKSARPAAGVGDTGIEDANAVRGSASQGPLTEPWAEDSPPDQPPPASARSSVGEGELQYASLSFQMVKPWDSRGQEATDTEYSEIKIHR

Trypanosoma cruzi = test: Trypanosoma cruzi phosphomannomutase and mannose-1-phosphate guanylyltransferase assay; assay type: functional; conditions: 10 µM
[5] = molecular target: T2, Arginase-2, mitochondrial (Homo sapiens) (UniProt P78540); test: in vitro enzyme assay to detect the production of urea directly proportional to the activity of Arginase II; assay type: functional; conditions: 33.3 µM; further: in the data most compounds retested in dose-response had high values
T2 sequence (whole entry): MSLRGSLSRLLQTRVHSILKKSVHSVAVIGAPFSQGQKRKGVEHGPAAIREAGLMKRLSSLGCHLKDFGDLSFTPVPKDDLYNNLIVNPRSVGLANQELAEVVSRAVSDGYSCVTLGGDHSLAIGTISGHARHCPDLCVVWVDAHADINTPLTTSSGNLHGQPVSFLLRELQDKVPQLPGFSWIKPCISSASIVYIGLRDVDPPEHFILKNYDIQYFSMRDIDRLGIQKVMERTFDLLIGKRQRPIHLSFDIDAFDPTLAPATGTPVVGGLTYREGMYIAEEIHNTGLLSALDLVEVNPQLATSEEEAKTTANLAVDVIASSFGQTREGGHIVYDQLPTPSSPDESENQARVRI

[6] = molecular target: T3, Proteasome subunit beta (Trypanosoma cruzi) (UniProt O96673); test: Trypanosoma cruzi proteasome chymotrypsin-like activity (TcProtChymo) assay.; further: in the data most compounds retested in dose-response had high values; assay type: functional; conditions: 9.37 µM
T3 sequence (whole entry): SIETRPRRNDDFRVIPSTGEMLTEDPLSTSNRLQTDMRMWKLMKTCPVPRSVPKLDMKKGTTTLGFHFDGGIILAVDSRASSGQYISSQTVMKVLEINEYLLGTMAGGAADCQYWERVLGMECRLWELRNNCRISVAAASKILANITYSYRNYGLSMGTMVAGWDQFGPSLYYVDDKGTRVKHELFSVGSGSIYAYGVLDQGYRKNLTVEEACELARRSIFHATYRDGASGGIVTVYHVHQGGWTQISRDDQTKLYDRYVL

Homo sapiens = species: Homo sapiens; test: To identify inhibition of the IFN signalling (Jak-Stat) pathway via expression of an eGFP reporter gene under the control of an IFN-stimulated response element (ISRE) containing MxA promoter.; assay type: functional; conditions: 30 µM
[7] = molecular target: T4, Tyrosyl-tRNA synthetase, putative (Trypanosoma cruzi (strain CL Brener)) (UniProt Q4DSP6); test: Trypanosoma cruzi tyrosyl tRNA synthetase (TcYRS) _High Tyrosine SOP; assay type: functional; conditions: 30 µM; further: in the data most compounds retested in dose-response had high values
T4 sequence (whole entry): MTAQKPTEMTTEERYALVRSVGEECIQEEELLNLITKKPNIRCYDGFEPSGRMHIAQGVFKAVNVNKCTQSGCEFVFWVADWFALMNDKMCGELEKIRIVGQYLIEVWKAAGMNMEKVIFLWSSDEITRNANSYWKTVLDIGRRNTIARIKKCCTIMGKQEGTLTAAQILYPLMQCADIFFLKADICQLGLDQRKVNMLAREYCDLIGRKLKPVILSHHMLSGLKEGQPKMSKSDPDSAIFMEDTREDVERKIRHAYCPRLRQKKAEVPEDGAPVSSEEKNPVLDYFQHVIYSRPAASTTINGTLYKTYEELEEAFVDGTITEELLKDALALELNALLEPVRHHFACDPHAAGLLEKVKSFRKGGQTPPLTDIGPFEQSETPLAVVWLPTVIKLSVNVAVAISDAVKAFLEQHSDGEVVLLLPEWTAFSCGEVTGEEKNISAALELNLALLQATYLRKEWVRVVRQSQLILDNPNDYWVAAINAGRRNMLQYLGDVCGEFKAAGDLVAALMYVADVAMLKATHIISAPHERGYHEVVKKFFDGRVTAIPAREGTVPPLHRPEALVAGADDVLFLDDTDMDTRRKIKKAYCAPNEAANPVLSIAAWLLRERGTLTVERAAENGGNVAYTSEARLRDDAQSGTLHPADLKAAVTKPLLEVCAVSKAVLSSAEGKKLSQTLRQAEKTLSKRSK

[8] = molecular target: T4, Tyrosyl-tRNA synthetase, putative (Trypanosoma cruzi (strain CL Brener)); test: Trypanosoma cruzi tyrosyl tRNA synthetase (TcYRS) SOP; assay type: functional; conditions: 30 µM
[9] = molecular target: Chromo domain-containing protein 1 (Saccharomyces cerevisiae (strain ATCC 204508 / S288c) (Baker's yeast)) (UniProt P32657); test: ScCHD-1 Enzyme Inhibition Assay; assay type: functional; conditions: 30 µM; further: in the data most compounds retested in dose-response had high values
Chain of Chromo domain-containing protein 1 (Saccharomyces cerevisiae (strain ATCC 204508 / S288c) (Baker's yeast)) (P32657 whole entry, the tested form may be a part): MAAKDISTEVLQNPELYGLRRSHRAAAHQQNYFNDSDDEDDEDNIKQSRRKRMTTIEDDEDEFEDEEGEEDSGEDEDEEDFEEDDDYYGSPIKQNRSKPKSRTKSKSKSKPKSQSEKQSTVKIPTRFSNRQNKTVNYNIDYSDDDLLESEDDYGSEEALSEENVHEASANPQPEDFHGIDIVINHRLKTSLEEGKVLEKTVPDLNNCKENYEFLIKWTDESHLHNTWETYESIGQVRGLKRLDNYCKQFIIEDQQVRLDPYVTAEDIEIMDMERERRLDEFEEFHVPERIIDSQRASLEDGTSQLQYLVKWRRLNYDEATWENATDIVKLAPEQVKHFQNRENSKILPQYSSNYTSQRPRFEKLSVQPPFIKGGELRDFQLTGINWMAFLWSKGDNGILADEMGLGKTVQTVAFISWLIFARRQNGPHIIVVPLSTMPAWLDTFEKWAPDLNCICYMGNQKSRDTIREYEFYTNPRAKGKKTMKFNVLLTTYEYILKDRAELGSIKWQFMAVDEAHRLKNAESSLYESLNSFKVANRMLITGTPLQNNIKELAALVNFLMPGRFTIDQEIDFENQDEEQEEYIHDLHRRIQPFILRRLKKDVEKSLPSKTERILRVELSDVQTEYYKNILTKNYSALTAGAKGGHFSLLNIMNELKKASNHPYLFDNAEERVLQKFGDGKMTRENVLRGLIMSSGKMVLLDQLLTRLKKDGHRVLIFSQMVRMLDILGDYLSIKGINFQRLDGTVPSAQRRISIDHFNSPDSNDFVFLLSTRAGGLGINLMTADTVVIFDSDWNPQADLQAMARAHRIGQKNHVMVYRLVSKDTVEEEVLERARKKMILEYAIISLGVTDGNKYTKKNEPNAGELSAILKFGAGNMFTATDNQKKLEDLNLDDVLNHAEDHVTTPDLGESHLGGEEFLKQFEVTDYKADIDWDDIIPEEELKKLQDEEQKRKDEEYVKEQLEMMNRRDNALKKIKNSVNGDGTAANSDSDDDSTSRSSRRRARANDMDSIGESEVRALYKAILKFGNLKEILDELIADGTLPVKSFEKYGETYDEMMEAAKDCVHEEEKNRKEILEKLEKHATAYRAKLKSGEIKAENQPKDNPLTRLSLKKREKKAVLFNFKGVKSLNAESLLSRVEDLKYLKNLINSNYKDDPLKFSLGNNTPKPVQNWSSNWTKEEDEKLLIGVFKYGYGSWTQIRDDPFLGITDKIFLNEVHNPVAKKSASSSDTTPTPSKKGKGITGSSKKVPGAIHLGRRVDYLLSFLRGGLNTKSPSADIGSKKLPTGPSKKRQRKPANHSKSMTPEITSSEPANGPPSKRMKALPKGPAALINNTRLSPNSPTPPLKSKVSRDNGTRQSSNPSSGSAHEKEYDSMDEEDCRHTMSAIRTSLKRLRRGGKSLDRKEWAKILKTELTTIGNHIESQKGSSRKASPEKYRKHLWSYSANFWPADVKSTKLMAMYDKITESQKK

| SMILES | Percent Effect [1] [%] | Percent Effect [2] [%] | Percent Effect [3] [%] | Percent Effect [4] [%] | Percent Effect (Trypanosoma cruzi) [%] | Percent Effect [5] [%] | Percent Effect [6] [%] | Percent Effect (Homo sapiens) [%] | Percent Effect [7] [%] | Percent Effect [8] [%] | Percent Effect [9] [%] |
| --- | --- | --- | --- | --- | --- | --- | --- | --- | --- | --- | --- |
| COc1ccc(C2CCCN2S(=O)(=O)N(C)CC(C)C)cc1 (configuration not stated) | -1.74 | -6.94 | 6.36 | -0.345 | -2.62 | -3.97 | 5.61 | -1.6 | -5.26 | -10.3 | -2.11 |
| Cc1cnc2n(c1=O)CC(C(=O)Nc1ccccc1Cl)CS2 (configuration not stated) | -2.2 | -2.74 | -2.72 | 0.622 | -2.94 | -1.36 | 5.68 | -7.02 | 1.07 | 0 | -1.89 |
| CCN(C(=O)CCCOc1ccccc1F)c1ccncc1 | -5.32 | 18.4 | -2.56 | 5.73 | 5.36 | -20.1 | 10.1 | 11.9 | 5.32 | 7.79 | -5.44 |
| CO[C@H]1CO[C@@]2(CCCN(C(=O)C3=CCCCC3)C2)C1 | -5.62 | 13.3 | 1.22 | -1.82 | 1.35 | -47.5 | 8.03 | 0.996 | 3.12 | 2.5 | -8 |
| NC(=O)COc1ccc(CNCc2ccc(F)cc2F)cc1 | -2.69 | 6.94 | -4.07 | 9.21 | 3.01 | 24.7 | 8.42 | -28.4 | 9.47 | 12.8 | -5.67 |
| COc1ccc(Cl)cc1C(=O)N1CCCC(n2nc(C)nc2C)C1 (configuration not stated) | -3.26 | 0 | 9.49 | -8.91 | -6.33 | -3.8 | -4.5 | 16.6 | -2.46 | -3.8 | 2.53 |
| O=C(NCc1cc[nH]n1)N1CCN(c2ccccc2Cl)CC1 | -5 | 23.7 | -1.65 | 3.62 | 1.96 | -0.719 | 14.1 | 15.6 | 7.39 | 18.5 | -10.1 |
| CC(C)COCC1CN(Cc2ccc3c(c2)OCO3)Cc2ncn(C)c21 (configuration not stated) | -6.14 | -5.41 | 10.1 | 2.92 | -1.17 | -3.75 | 2.11 | 29.9 | 3.96 | 3.66 | 0.344 |
| Cc1ccc2oc(CNC(C)c3nnc4n3CCCC4)cc2c1 (configuration not stated) | -2.09 | -10.8 | -8.92 | -1.29 | 0.781 | -2.5 | 10.6 | 17.8 | 11.9 | 15.8 | 1.91 |
| CNS(=O)(=O)Cc1ccc(CNC(=O)c2ccc(C)[nH]c2=O)cc1 | -4.48 | 28.6 | -2.88 | 7.58 | 6.37 | -1.07 | 5.91 | -2.15 | 10.7 | 26.8 | -6.56 |
| CCOCC(O)CN1CCN(C(=O)CC(C)(C)C)CC1 (configuration not stated) | -3.75 | -2.7 | -10.6 | 5.4 | -1.98 | 0.401 | -7.75 | 0.227 | 2.46 | 3.7 | 1.7 |
| CN(Cc1cn2c(n1)CN(c1ncc(F)cn1)CC2)Cc1ccco1 | -3.08 | 13.3 | -4.28 | -1.26 | 0.197 | 4.89 | 20.7 | 1.67 | 9.57 | 21.8 | -5.99 |
| CCN1C(=O)C2(CCOCC2)c2cc(NC(=O)c3ccco3)ccc21 | -4.08 | 18.2 | -1.2 | 14.7 | 3.64 | -11 | 9.98 | 14.7 | 5.38 | 11.1 | 3.7 |
| Fc1ccc(-c2cnc(CN3CCCC3Cn3cccn3)o2)cc1 (configuration not stated) | -4.06 | 7.59 | -2.14 | -12.9 | -4.82 | 7.22 | 12.7 | 24.8 | 2.46 | 13.9 | -1.62 |
| CC1=N[C@@]2(CC[C@@H]3CN(S(=O)(=O)CC(C)C)C[C@@H]32)C(=O)N1CC(C)C | -5.41 | 5.41 | 5.56 | -6.18 | -2.64 | 2.23 | 23.8 | -9.78 | 3.24 | 10.3 | -0.878 |
| COc1cccc(CN2C[C@@H]3COC[C@]3(COCc3ccncc3)C2)c1 | -5.26 | 8.11 | 5.1 | -1.02 | 6.94 | -4.14 | 14.6 | 5.58 | 2.16 | 10.3 | -0.65 |
| Cn1nccc1C(=O)N1CCOC(Cc2cccnc2)C1 (configuration not stated) | -5.75 | 10.7 | -3.23 | 4.56 | 5.91 | -3.03 | -4.85 | 7.36 | 6.38 | 16.7 | -7.31 |
| CC(CNC(=O)Nc1cn[nH]c1)N1CCOCC1 (configuration not stated) | -0.592 | 13 | 1.69 | -6.2 | -3.04 | 6.53 | 15.9 | 25 | 7.62 | 18.8 | -18.5 |
| CC(C)S(=O)(=O)NCC1CCCN(C(=O)c2ccc3c(c2)OCCO3)C1 (configuration not stated) | -6.68 | 5.48 | 3.11 | -9.4 | 0.196 | 0 | 7.81 | 5.65 | -1.07 | 5 | -3.79 |
| CC(C(=O)NCc1ccc(-n2cncn2)nc1)n1ccnc1 (configuration not stated) | -3.77 | 2.6 | 0.227 | 15 | 2.25 | 1.05 | -1.21 | -15.5 | 2.86 | 2.35 | -8.54 |
| COc1c(CNCc2ccc(CN(C)C)cc2)c(C)nn1C | 3.12 | -1.27 | 3.93 | 0.303 | 3.79 | 4.95 | 9.26 | -11.7 | -3.12 | 2.53 | -2.72 |
| Cc1ccc(-c2csc(N)c2C#N)cc1 | -0.493 | 6.67 | -1.04 | 11.3 | -3.34 | -4.05 | 13.1 | 28 | -6.35 | -12.8 | 2.72 |
